# KKLEB cytotox: cytotoxicity in KKLEB CF airway cells, primary screen, cytotoxicity control for CF NF-kB inhibitor project, cell-based, uHTS, fluorescence assay plates. KKLEB CF airway cells viability, ATPlite luminescence, overnight; stronger effect = lower value; cells stimulated with P. aeruginosa culture filtrate. activity change (cytotoxicity), % at 5 µM. 0.36% of 360,000 active. AID 602141, 2011;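 active = corrected activity change at or below -50% at 5 µM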
# Shn3 3UTR inh: reduction of Shn3 3'UTR firefly luciferase signal, primary screen, Schnurri-3 inhibitor project, cell-based, Clone20 osteoblasts, set 2; Clone20 osteoblast Shn3 3'UTR firefly luciferase, 24 h; inhibition, % at 12.5 µM; 0.52% of 360,000 active; AID 588674, 2011;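 active = mean inhibition of at least 75% with every replicate also reaching 75%; inconclusive = mean inhibition at least 75% but some replicate below; inactive = mean inhibition below 75%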
# CF NFkB inh: inhibitors of PAF-induced NF-kB signaling, primary screen, cell-based, GFP fluorescence, uHTS | 0.86% of 360,000 active | AID 588850, 2011 | inhibition, % at 5 µM | KKLEB NF-kB-GFP reporter, GFP fluorescence overnight;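 active = at least 50% inhibition at 5 µM, scaled per plate between neutral and stimulator controls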;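 also: PAF is a Pseudomonas aeruginosa culture filtrate used as stimulus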
# TRPM1 prom inh: inhibitors of MITF-dependent TRPM1 promoter reporter, primary screen, cell-based, SK-MEL-5, single point, luciferase; SK-MEL-5 TRPM1 promoter luciferase, 24 h; inhibition, % at 12.5 µM; 0.83% of 330,000 active;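 active = mean inhibition across replicates of 60% or more, whatever share of single replicates reaches that level; inconclusive = some that reach 60%, reason not given; inactive = mean inhibition across replicates below 60%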
# Peg3 prom inh: Peg3 promoter-driven luciferase inhibitors, primary screen, cell-based, HeLa, luciferase luminescence; 1.7% of 360,000 active; AID 588405, 2011; inhibition, % at 20 µM; HeLa PEG-Prom luciferase reporter, overnight;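 active = inhibition of at least 50% at 20 µM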
# HIF-2a inh: HIF-2a reporter inhibitors, primary screen, luminescence, 786-0 RCC cells; 786-0 RCC cells HIF-2a reporter, luciferase luminescence, overnight; inhibition, % at 18.8 µM; 0.72% of 360,000 active; AID 624352, 2012;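 active = inhibition of the luminescence signal of 40% or more relative to plate controls, in a single-dose primary screen at 18.75 µM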
# A number is an active result; 0 = inactive; ? = inconclusive; - = not tested or not shown; ! = not confirmed by another sample. An excerpt weighted towards active compounds, which were near 2.7% of everything screened.
SMILES,KKLEB cytotox,Shn3 3UTR inh,CF NFkB inh,TRPM1 prom inh,Peg3 prom inh,HIF-2a inh
CCOC(=O)C1CCN(C(=O)c2ccc3c(c2)NC(=O)/C(=C\c2cccc(C)c2)S3)CC1,0,0,0,0,0,0
O=C1/C(=C\c2ccc(Cl)c(Cl)c2)CN(C(=O)CCN2CCOCC2)C/C1=C/c1ccc(Cl)c(Cl)c1,-78.1,98.7,90.1,117.5,98.1,93.8
CCOc1cc(CNCc2ccccc2)ccc1OCc1ccc(Cl)cc1,0,92.4,0,0,0,0
CCOc1ccc(C(=O)NCC(=O)N2CCN(c3ccccc3O)CC2)cc1,0,0,0,0,0,0
O=C(N/N=C/c1c(O)ccc2ccccc12)C(=O)N1CCCC1,0,81.8,0,-,0,0
Cc1ccn2cc(-c3ccc(O)c(O)c3)nc2c1,0,86.5,0,0,0,0
OC(c1cccc(Cl)c1)c1ncc(-c2ccc(Oc3ccccc3)cc2)[nH]1 (configuration not stated),0,0,0,-,53.9,0
CC1=C(C(=O)N(C)C)CC(CC(=O)NC2CCCCC2)C(=O)N1CCCN1CCCC1=O (configuration not stated),0,0,0,-,60,0
O=C(N=Nc1c(O)[nH]c2ccc(Br)cc12)c1cc(-c2cccc3ccccc23)n[nH]1,0,0,0,0,54.9,0
N#Cc1ccccc1NC(=O)C1SC(=Nc2ccccc2)C(C(=O)Nc2ccc(Cl)cc2)=C1N (configuration not stated),0,0,0,72,0,0
CC(C)c1ccc(OCC(O)CNC(C)c2ccccc2)cc1 (configuration not stated),0,0,0,0,0,0
Cc1ccc(S(=O)(=O)n2cc(C=O)c3ccccc32)cc1,0,-,0,0,0,0
Cc1ccc(S(=O)c2snnc2C)cc1 (configuration not stated),0,0,0,0,0,0
COCCn1c(SCC(=O)/C=C2\N(C)c3ccccc3C2(C)C)nnc1-c1ccncc1,0,89,0,0,0,0
O=C(CSc1nnc(-c2ccncc2)o1)Nc1cc(F)ccc1F,0,0,0,0,0,0
COc1ccc2cc3c(N)nn(C(=O)C4CCC(C(C)(C)C)CC4)c3nc2c1 (configuration not stated),0,0,82,-,0,0
Cc1ccc(-c2cc(C(=O)N3N=C(C(F)F)CC3(O)C(F)F)c3ccccc3n2)cc1C (configuration not stated),-50,0,52,0,0,0
COc1ccc(-c2csc(C(C)(O)c3cccnc3)n2)cn1 (configuration not stated),0,0,0,-,0,0
Cc1cc(C(=O)N/N=C/c2ccc(C)s2)n[nH]1,0,0,0,0,0,0
CCOc1ccc(C(C)=O)cc1CN1C(=O)c2ccccc2S1(=O)=O,0,0,0,0,0,0
CCOC(=O)c1c(NC(=O)CNC2CCCCC2)sc(C)c1C,0,0,0,0,90,0
O=C(C1CCCN(Cc2ccc(Br)cc2)C1)N1CCCCC1 (configuration not stated),0,0,0,-,0,0
COc1ccc(Nc2ccnc3ccccc23)cc1,0,0,0,0,0,0
CCOC(=O)C1CCN(C(=O)CCc2c(C)nc3c(-c4ccc(F)cc4)c(C)nn3c2C)CC1,0,0,0,-,0,0
CN(C)CCCn1c(=S)[nH]c2ccccc2c1=O,0,0,0,0,0,0
SMILES,KKLEB cytotox,Shn3 3UTR inh,CF NFkB inh,TRPM1 prom inh,Peg3 prom inh,HIF-2a inh
CC/C(=C(\c1ccc(O)cc1)c1ccc(OCCN(C)C)cc1)c1ccccc1,0,0,0,0,56.5,0
Cc1cc(C)c2nc(-c3ccccc3)ccc2c1,0,0,0,-,0,0
O=C(N/N=C\c1cc(Br)ccc1O)c1ccc(S(=O)(=O)N2CCCCC2)cc1,0,91.2,0,74.3,0,0
CCOC(=O)c1ccc(-n2c(CCC(=O)O)ccc2-c2ccc(F)cc2)cc1,0,0,0,0,0,0
Cc1cccc(OCc2nnc(SCC(=O)c3c(N)n(C4CC4)c(=O)[nH]c3=O)o2)c1,0,0,0,0,0,0
O=C(O)c1cc(N=Nc2c(O)ccc3ccccc23)cc(C(=O)O)c1,0,0,0,0,0,0
O=C(N[C@@H]1C/C=C\C[C@H](CC(=O)N(CCO)Cc2ccccc2)C(=O)N[C@@H](Cc2ccccc2)COC1=O)OCC1c2ccccc2-c2ccccc21,0,0,0,0,68,0

# Assay outcomes: PubChem, several laboratories
